In all, about 8,300 sequences were measured (“log2 fold change of degron read counts, EGFP-low vs EGFP+ sorted cells (limma voom), compound-induced degradation”: median about -1.1, highest 2% from about 3.2 on). Many of the other results were omitted from the sample, so the highest values are more common in it than they were.
T1: CRBN, Q96SW2
T1 chain: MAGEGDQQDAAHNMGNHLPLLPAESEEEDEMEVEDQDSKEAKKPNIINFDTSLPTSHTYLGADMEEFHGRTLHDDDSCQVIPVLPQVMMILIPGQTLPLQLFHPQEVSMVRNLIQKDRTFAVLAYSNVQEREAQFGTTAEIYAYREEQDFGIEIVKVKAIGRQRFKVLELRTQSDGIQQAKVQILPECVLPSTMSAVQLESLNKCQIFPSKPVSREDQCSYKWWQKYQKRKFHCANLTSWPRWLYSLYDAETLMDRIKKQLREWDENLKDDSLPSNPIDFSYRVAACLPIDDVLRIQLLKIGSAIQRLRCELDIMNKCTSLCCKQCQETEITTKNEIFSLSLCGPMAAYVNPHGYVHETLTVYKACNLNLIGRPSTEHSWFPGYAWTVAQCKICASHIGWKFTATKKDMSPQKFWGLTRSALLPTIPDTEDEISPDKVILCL


Biological target: T1, CRBN, Q96SW2
Test: log2 fold change of degron read counts, EGFP-low vs EGFP+ sorted cells (limma voom), compound-induced degradation; higher = more compound-induced degradation of the degron-EGFP fusion; degrons are variants of IKZF1/3 zinc finger 2; compound dose not given here
Details: Jurkat, 18 h
[1] = compound: compound 19 (5-tert-butyl-thalidomide)
[2] = compound: compound 22 (5-morpholino-thalidomide)
[3] = compound: compound 33 (diphenyl IMiD analogue)
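Also: pooled lentiviral library of zinc finger degron-EGFP fusions in mCherry-positive Jurkat cells, FACS-sorted after compound exposure, with degron abundance counted by next-generation sequencing.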

Sequence | log2 fold change of degron read counts [1] | log2 fold change of degron read counts [2] | log2 fold change of degron read counts [3] | log2 fold change of degron read counts (compound: thalidomide)
FLCPQCGATFTQKGNLLRHIKL [46F_47L_49P_50Q_52G_53A_54T_55F_67L_, Q9UKT9] | -3.01 | -2.75 | -0.206 | -0.949
FLCEICGHMFTQKGNLLRHIKL [46F_47L_49E_50I_52G_53H_54M_55F_67L_, Q9UKT9] | -2.82 | -2.78 | -2.56 | -2.3
FGCPICGRGFTQKGNLLRHIKL [46F_47G_49P_50I_52G_53R_54G_55F_67L_, Q9UKT9] | 2.07 | -0.191 | 0.245 | -0.872
FTCPQCGATFTQKGNLLRHIKL [46F_47T_49P_50Q_52G_53A_54T_55F_67L_, Q9UKT9] | -2 | -0.214 | 1.22 | 0.676
FTCNQCGAIFTQKGNLLRHIKL [46F_47T_49N_50Q_52G_53A_54I_55F_67L_, Q9UKT9] | -2.47 | -2.59 | -1.37 | -1.93
FVCPQCGAEFTQKGNLLRHIKL [46F_47V_49P_50Q_52G_53A_54E_55F_67L_, Q9UKT9] | -2.41 | -1.67 | -0.946 | -0.352
FECEICGRDFTQKGNLLRHIKL [46F_47E_49E_50I_52G_53R_54D_55F_67L_, Q9UKT9] | -3.1 | -3.32 | -2.34 | -2.82
LGCEICGFNCTQKGNLLRHIKL [46L_47G_49E_50I_52G_53F_54N_55C_67L_, Q9UKT9] | -0.546 | -1.21 | -1.47 | -1.13
FVCEICGRKFTQKGNLLRHIKL [46F_47V_49E_50I_52G_53R_54K_55F_67L_, Q9UKT9] | -1.83 | -1.33 | -1.16 | 1.3
LLCEICGFICTQKGNLLRHIKL [46L_47L_49E_50I_52G_53F_54I_55C_67L_, Q9UKT9] | -0.407 | -0.959 | 0.146 | 1.04
FHCPICGRQFTQKGNLLRHIKL [46F_47H_49P_50I_52G_53R_54Q_55F_67L_, Q9UKT9] | 0.0895 | 0.838 | 1.45 | 0.286
LFCPICGFRCTQKGNLLRHIKL [46L_47F_49P_50I_52G_53F_54R_55C_67L_, Q9UKT9] | 3.24 | 3.2 | 1.81 | 1.69
LMCPICGFECTQKGNLLRHIKL [46L_47M_49P_50I_52G_53F_54E_55C_67L_, Q9UKT9] | -0.925 | 0.39 | 2.43 | 1.39
LCCPICGFPCTQKGNLLRHIKL [46L_47C_49P_50I_52G_53F_54P_55C_67L_, Q9UKT9] | 0.812 | 1.08 | 1.35 | 1.76
LKCPICGFRCTQKGNLLRHIKL [46L_47K_49P_50I_52G_53F_54R_55C_67L_, Q9UKT9] | -1.28 | -2.03 | -2.25 | -0.57
LQCPICGFECTQKGNLLRHIKL [46L_47Q_49P_50I_52G_53F_54E_55C_67L_, Q9UKT9] | 1.35 | 1.29 | 2.04 | 3.44
LSCPICGFRCTQKGNLLRHIKL [46L_47S_49P_50I_52G_53F_54R_55C_67L_, Q9UKT9] | 2.79 | 2.57 | 1.22 | 2.27
LHCPICGFRCTQKGNLLRHIKL [46L_47H_49P_50I_52G_53F_54R_55C_67L_, Q9UKT9] | 2.28 | 2.4 | 1.58 | 1.74
LICPICGFPCTQKGNLLRHIKL [46L_47I_49P_50I_52G_53F_54P_55C_67L_, Q9UKT9] | 0.112 | 1.65 | 0.899 | 1.78
LNCPICGFRCTQKGNLLRHIKL [46L_47N_49P_50I_52G_53F_54R_55C_67L_, Q9UKT9] | 1.52 | 0.801 | 0.131 | 1.04
LRCPICGFPCTQKGNLLRHIKL [46L_47R_49P_50I_52G_53F_54P_55C_67L_, Q9UKT9] | 2.94 | 3.54 | 3.02 | 3.44
LACPICGFRCTQKGNLLRHIKL [46L_47A_49P_50I_52G_53F_54R_55C_67L_, Q9UKT9] | 3.37 | 2.7 | 1.18 | 2.12
LVCPICGFECTQKGNLLRHIKL [46L_47V_49P_50I_52G_53F_54E_55C_67L_, Q9UKT9] | 0.125 | 2.29 | 1.28 | 2.99
FCCPVCGAMFTQKGNLLRHIKL [46F_47C_49P_50V_52G_53A_54M_55F_67L_, Q9UKT9] | 1.36 | 0.957 | 2.19 | 1.18
FGCNVCGACFTQKGNLLRHIKL [46F_47G_49N_50V_52G_53A_54C_55F_67L_, Q9UKT9] | 0.221 | 0.434 | 1.03 | -0.871
FRCEICGHAFTQKGNLLRHIKL [46F_47R_49E_50I_52G_53H_54A_55F_67L_, Q9UKT9] | -3.15 | -2.82 | -1.17 | -1.87
FACNVCGAEFTQKGNLLRHIKL [46F_47A_49N_50V_52G_53A_54E_55F_67L_, Q9UKT9] | -1.27 | -1.39 | -1.75 | -2.2
FMCSVCGHCFTQKGNLLRHIKL [46F_47M_49S_50V_52G_53H_54C_55F_67L_, Q9UKT9] | -2.46 | -3.02 | -2.83 | -2.57

Source: the supplement of paper PMC12645437, “Orthogonal IMiD-Degron Pairs Induce Selective Protein Degradation in Cells” (ACS Chemical Biology, 2025)
